PubChem BioAssay AID1159580 (chemical genetic matrix, 2015)
Out of some 5,500 compounds screened, about 2,000 (36%) were called active. Roughly 18% stayed inconclusive and do not appear here. Rule as the data show it: active = normalized growth mostly below about 0.91 (no sharp cut-off); inconclusive = no clear call, values can overlap the other calls; inactive = mostly above about 0.92. This is one part of the list.

Assay: chemical genetic growth profiling, strain panel (AID 1159580);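 also: tested at 20 µM; growth read once vehicle control cultures reached saturation at 30 °C; 1 = growth at the plate median or of vehicle wells; lower values mean less growth of the strain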
Conditions: S. cerevisiae deletion strains, growth OD
[1] = locus YAL013W, strain DEP1, stronger effect = lower value
[2] = locus YJR075W, strain HOC1, stronger effect = lower value
[3] = locus YMR263W, strain SAP30, stronger effect = lower value
[4] = locus YNL153C, strain GIM3, stronger effect = lower value
[5] = locus YNL322C, strain KRE1, stronger effect = lower value
[6] = locus YPL055C, strain LGE1, stronger effect = lower value
[7] = locus YAL040C, strain CLN3, stronger effect = lower value
[8] = locus YCL061C, strain MRC1 (second series), stronger effect = lower value
[9] = locus YDR363W, strain ESC2, stronger effect = lower value
[10] = locus YER002W, strain NOP16, stronger effect = lower value
[11] = locus YNL175C, strain NOP13, stronger effect = lower value
[12] = locus YNL197C, strain WHI3, stronger effect = lower value
[13] = locus YNL224C, strain SQS1, stronger effect = lower value
[14] = locus YOR083W, strain WHI5 (second series), stronger effect = lower value

Measured: normalized growth

NC(N)=NC(N)=Nc1cc(Cl)cc(Cl)c1
inactive: [1] 1 | locus YBR229C, strain ROT2, stronger effect = lower value 1.01 | locus YDL101C, strain DUN1, stronger effect = lower value 1 | locus YDL134C, strain PPH21, stronger effect = lower value 1.01 | locus YDR150W, strain NUM1, stronger effect = lower value 0.919 | locus YEL061C, strain CIN8, stronger effect = lower value 1.02 | locus YGR078C, strain PAC10, stronger effect = lower value 1 | locus YHR030C, strain SLT2, stronger effect = lower value 0.98 | locus YHR087W, strain rtc3, stronger effect = lower value 1.01 | locus YJL187C, strain SWE1, stronger effect = lower value 1.01 | locus YJR043C, strain POL32, stronger effect = lower value 0.999 | [2] 0.972 | locus YLR039C, strain RIC1, stronger effect = lower value 0.975 | locus YLR058C, strain SHM2 (second series), stronger effect = lower value 0.999 | locus YLR085C, strain ARP6, stronger effect = lower value 1.03 | locus YLR262C, strain YPT6, stronger effect = lower value 1 | locus YML094W, strain GIM5, stronger effect = lower value 1.03 | locus YMR219W, strain ESC1, stronger effect = lower value 0.99 | [3] 0.987 | locus YMR307W, strain GAS1, stronger effect = lower value 0.889 | [4] 0.983 | locus YNL298W, strain CLA4 (second series), stronger effect = lower value 1.03 | [5] 0.999 | locus YNR030W, strain Alg12, stronger effect = lower value 1.02 | locus YOL006C, strain TOP1, stronger effect = lower value 1.06 | [6] 0.884 | locus YPL241C, strain CIN2, stronger effect = lower value 1.01 | locus YPR135W, strain CTF4, stronger effect = lower value 1.15

NC(N)=NC(N)=Nc1cccc(Cl)c1
inactive: [1] 1.01 | [7] 1 | [8] 1.01 | [9] 0.999 | [10] 0.993 | [2] 1 | [3] 0.999 | locus YNL128W, strain TEP1, stronger effect = lower value 1.03 | [4] 1 | [11] 1.01 | [12] 1.04 | [13] 1.01 | [5] 0.995 | [14] 1.05 | [6] 1

CC(=O)NC(CS)C(=O)O (centres undefined)
inactive: [7] 0.975 | [8] 0.993 | [9] 1.03 | [10] 0.994 | locus YGR229C, strain SMI1, stronger effect = lower value 1.02 | [3] 0.988 | [4] 0.979 | [11] 0.974 | [12] 0.988 | [13] 0.983 | [14] 0.996
